Assay outcomes as filed in PubChem BioAssay.
Sm TGR block: S. mansoni TGR enzyme inhibition. Q962Y6. purified TGR, DTNB reduction, TNB absorbance 405 nm. Potency, µM (highest dose often 114 µM), for inactives: at the top dose activity change, negative = inhibition, hits mostly inhibitors. actives 3% (n = 360,000). AID 485364; active = well fitted inhibition curve with a large enough effect; inconclusive = small, poorly fitted or top-dose-only effect; inactive = no such curve, though single readings can be large or run the other way; also: % is scaled to controls: 0 for no effect and ±100 for the full control effect; nearly all actives have a fitted effect of over 60% in size
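First, TGR (20 nM dispensed) and NADPH were mixed with compound. Second, a 15 min room-temperature incubation followed. Third, further NADPH and then DTNB were added to start the reaction. Finally, TNB absorbance was monitored kinetically.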
SARS PLP yeast: blocks SARS-CoV papain-like protease in a yeast assay; S. cerevisiae expressing SARS-CoV PLpro, growth rescue; Potency, µM (doses to about 32.9 µM), for the others: at the highest dose activity, positive = growth rescue, hits mostly activators; actives 0.19% (n = 330,000); AID 485353; calls by dose curve; also: 0% is about no effect; nearly all actives have a fitted effect of over 55% in size
An asterisk follows results filed as active; ? = inconclusive; . = not tested or not shown; [ ] = remark or other dose. Only some compounds are listed: those with a hit (about 3% of all), similar ones and a draw of the others. Potency is read from the fitted curve at half-maximal effect.

SMILES	Sm TGR block	SARS PLP yeast
CCc1ccc(NC(=O)CC2C(=O)N(c3ccc(Cl)cc3)C(=O)N2Cc2ccco2)cc1 (stereo not drawn)	-2.5%	.
Cn1cc(Br)c(C(=O)NNC(=O)c2ccc(Cl)cc2)n1	-19.4%	-5.4%
O=C(NCc1ccc(F)cc1)C(=O)Nc1ccc2nc3n(c(=O)c2c1)CCCCC3	2.5%	.
Cc1ccc(CN(C(=O)COc2ccc(Cl)cc2)c2ccccn2)o1	-33.0%	.
COc1cc(/C=C2/C(=O)c3cccc([N+](=O)[O-])c3C2=O)c(Br)cc1O	35.5µM*	-54.5%
CC(=S)c1c(C)cc2cc(C)ccn12	17.8µM*	1.0%
CC(=O)N/N=C/c1c(C)[nH]n(-c2ccccc2)c1=O	6.4%	-3.2%
O=C(NCCSc1c(-c2ccc(Br)cc2)[nH]c2ccccc12)c1ccc(S(=O)(=O)N2CCOCC2)cc1	3.8%	.
CN(C)C(=O)c1ccc(S(=O)(=O)NCc2ccccc2Cl)s1	3.7%	.
Nc1ncnc(Sc2ncccn2)c1[N+](=O)[O-]	2.51µM*	-2.7%
CN1C(=O)C(=Cc2ccccc2Oc2ccc(Cl)c(F)c2)C(=O)N(C)C1=O	31.6µM*	4.9%
O=C(Cn1ccn(-c2ccc(F)c(F)c2)c(=O)c1=O)Nc1ccccc1F	1.3%	.
O=C(C[n+]1ccc2ccccc2c1)c1cccc2ccccc12	25.1µM*	1.1%
COc1ccc(-n2nc([N+](=O)[O-])c(=NCCc3ccc(OC)c(OC)c3)n2O)cc1	35.5µM*	12.7%
Cc1cc(C)c(O)c(N)c1	3.16µM*	-5.3%
CCOc1ccc2c(c1)c(=O)c(C(=O)c1ccc(CC)cc1)cn2CC(=O)Nc1ccccc1OC	-5.3%	.
O=C(C1CCN(C2CC(=O)N(c3ccc(F)cc3)C2=O)CC1)N1CCOCC1 (stereo not drawn)	?	-13.6%
O=C(Nc1ccc(Br)cc1)Nc1ccccc1F	4.0%	-3.4%
Cc1c(-c2nsc(NC(=O)c3cccs3)n2)nnn1-c1ccc(F)cc1	10.2%	.
O=C(NCC(c1ccco1)S(=O)(=O)c1cccs1)c1c(F)cccc1F (stereo not drawn)	0.708µM*	.
CC(=O)c1cccc(NC(=O)CCS(=O)(=O)c2ccc(Br)s2)c1	39.8µM*	-0.7%
CCc1ccc(-c2nc(CS(=O)CC(=O)NCc3ccc4c(c3)OCO4)c(C)o2)cc1 (stereo not drawn)	10µM*	?
CCn1nc(-c2ccccc2)c(-c2ccccc2)c(C(=O)Nc2ccc(S(N)(=O)=O)cc2)c1=O	7.3%	.
N#CC(C#N)=Cc1ccc(OC(=O)c2ccccn2)cc1	8.91µM*	-20.6%
COc1cccc(C2CC(=O)N3CN(C4CCCCC4)CSC3=C2C#N)c1 (stereo not drawn)	2.51µM*	.
SMILES	Sm TGR block	SARS PLP yeast
O=C1/C(=C\c2cccnc2)CCc2ccccc21	-7.5%	-21.1%
Cc1nc(NCc2ccco2)c(C#N)c2c1COC(C)(C)C2	-32.4%	-0.8%
CC1=C(C)C(=O)N(c2ccccn2)C1=O	6.3%	0.6%
O=C(O)/C=C/C(=O)Nc1ccc(Oc2ncnc3cc(Cl)ccc23)nc1	8.91µM*	-7.5%
CCCC(=O)Nc1sc2c(c1C#N)CC(C)(C)NC2(C)C	-10.4%	10.5%
Cc1ccc(-c2nc(CS(=O)CC(=O)NCc3ccc4c(c3)OCO4)c(C)o2)cc1 (stereo not drawn)	22.4µM*	2.3%
Cc1nn(CCCC(=O)NCc2ccccc2)c(=O)c2nccn12	1.4%	2.7%
COc1cccc(CNC(=O)N2CCc3c(sc4c3CCCC4)C2c2ccc(F)cc2)c1 (stereo not drawn)	6.1%	.
CCCCn1c(=O)[nH]c(=O)c2c1nc(-c1ccc(-c3ccccc3Br)o1)n2CCOC	?	2.4%
Cc1ccc(CNC(=O)COC(=O)c2ccc(S(=O)(=O)N3CCCCCC3)cc2)cc1	-7.0%	1.0%
O=C(CC(Nc1cccc(Cl)c1Cl)C(=O)OCC(=O)c1cccs1)c1ccccc1 (stereo not drawn)	-34.2%	13.0%
Cc1ccc2c(c1)N(C(=O)Nc1cccc3c1CCCC3)CCO2	-3.1%	.
Cc1ccc(-n2ncc(C(=O)NCc3ccco3)c2C2CCN(C(=O)OC(C)(C)C)CC2)cc1	0.5%	.
COc1ccc(Nc2oc(/C=C/c3ccc(OC)c(OC)c3)nc2C#N)cc1	-13.0%	.
Cc1c(Cl)cccc1NC(=O)Nc1nnc(N2CCCCCC2)s1	8.7%	.
CCOC(=O)CCNC(=O)N1CCN(S(=O)(=O)c2ccc3c(ccn3C)c2)CC1	25.8%	.
COc1cc(NC(=O)CSc2nc(-c3ccc(C(C)C)cc3)no2)cc(OC)c1	14.6%	.
Cc1cc(NC(=O)c2cn(C3CCCCC3)c(=O)c3c2c2ccccc2n3C)no1	12.1%	-7.8%
CCSc1ncc(Cl)c(C(=O)Nc2ccc(S(=O)(=O)N3CCCCC3CC)cc2)n1 (stereo not drawn)	4.7%	.
COCCCNC(=O)Cn1c(=O)nc(-c2ccccc2)c2ccccc21	4.8%	.
Cc1c(-c2ccccc2)c(=O)oc2c(CN3CCCC3)c(O)ccc12	0.2%	.
C=Cc1ccc(Cn2c(=O)n(-c3cccc(C)c3)c(=O)c3c2c2cc(C)ccc2n3C)cc1	-8.1%	.
Cc1ccc(CNc2ccc(O)cc2)cc1	11.2µM*	-13.5%
CCOC(=O)c1ccc(NC(=O)CN2Cc3ccccc3C2=O)cc1	-3.5%	.
CCc1ccc(-n2nc(C)c3c(C)cc(=O)n(CC(=O)Nc4cc(Cl)ccc4OC)c32)cc1	-1.3%	.
SMILES	Sm TGR block	SARS PLP yeast
CCCCN1C(=O)CN(C2CCCCCC2)C(=O)C1c1ccc(OCC)c(OC)c1 (stereo not drawn)	6.6%	.
COc1ccc(NC(=S)Nc2cccc(Cl)c2Cl)cc1OC	28.2µM*	-0.6%
CC1=C(c2ccc(Cl)cc2)[N+](=O)C(C)(C)N1[O-]	20µM*	0.0%
CN1C(=O)/C(=C\c2ccc(Br)s2)C(=O)NC1=S	3.16µM*	6.8%
CC1=C(C(=O)OCc2ccccc2)N2C(=O)[C@@H](NC(=O)COc3ccccc3)[C@H]2SC1	-29.0%	3.1%
CCCC(=O)NC(Oc1ccc(C(C)=O)cc1)C(Cl)(Cl)Cl (stereo not drawn)	28.2µM*	0.1%
Cc1nn(C)c2c1c(-c1ccccc1)cc(=O)n2CC(=O)NC(C)C	1.6%	.
CCc1ccc(OCC(=O)N(Cc2ccc(C)o2)C2CCS(=O)(=O)C2)cc1 (stereo not drawn)	-21.1%	.
CNC(=O)c1c(NC(=O)/C=C/c2ccccc2)sc2c1CCC2	35.5µM*	.
O=C(C1=NN[C@@H]2C(=O)N(c3cccc(F)c3)C(=O)[C@H]12)c1cnccn1	3.16µM*	-3.6%
CNC(=O)C1CCC(Cn2c(=O)c3sccc3n(CC(=O)Nc3ccc(C)c(C)c3)c2=O)CC1 (stereo not drawn)	-8.5%	.
CCC1Sc2ccc(S(=O)(=O)CCC(=O)NCc3ccc(C)o3)cc2NC1=O (stereo not drawn)	28.2µM*	-1.3%
COc1cc(/C=C2\SC(=S)N(NC(=O)c3ccc(O)cc3)C2=O)ccc1O	?	1.3%
Cc1nnc(SCC2=C(C(=O)O)N3C(=O)C(NC(=O)COc4ccc(F)cc4)C3SC2)s1 (stereo not drawn)	14.1µM*	2.9%
Cc1cccc[n+]1CCCCCCCCCC[n+]1ccccc1C	-7.2%[57.1 µM]	-1.5%
Fc1ccccc1/C=N/N1CCN(Cc2ccccc2Cl)CC1	10.3%	4.5%
O=C(NCC(c1ccco1)N1CCOCC1)c1c(F)cccc1F (stereo not drawn)	8.0%	-0.9%
O=C(NCC(c1cccnc1)N1CCc2ccccc2C1)c1ccc(F)c(F)c1 (stereo not drawn)	-0.3%	.
CCOc1c(Cl)cc(CNc2ccc(N3CCCC3)cc2)cc1OC	12.6µM*	-1.0%
CCCCOc1ccc(N2C(=O)CC(N(O)c3ccccc3)C2=O)cc1 (stereo not drawn)	0.0%	-2.8%
CCOC(=O)c1cc(-c2ccccc2)n(-c2cccc(C(=O)NC(C)CC)c2)c1C (stereo not drawn)	14.3%	.
Cc1ccc(NC(=O)Cn2cc(C(=O)c3ccco3)c3ccccc32)cc1C	4.3%	.
